High-throughput results: PubChem, National Center for Advancing Translational Sciences (NCATS)
Hits are enriched below; roughly 6% of the tested compounds scored in any of these assays.
DRD3 antagonist – D3 dopamine receptor (human) antagonism; D3R cells, DiscoveRx beta-arrestin luminescence, antagonist mode; stronger effect = lower value; max response, negative = inhibition, %; P35462; hit rate 2.5% among 360,000; in the data active = max response below about -50%; inconclusive = no clear call, values can overlap the other calls
Target sequence (P35462 whole entry, looked up): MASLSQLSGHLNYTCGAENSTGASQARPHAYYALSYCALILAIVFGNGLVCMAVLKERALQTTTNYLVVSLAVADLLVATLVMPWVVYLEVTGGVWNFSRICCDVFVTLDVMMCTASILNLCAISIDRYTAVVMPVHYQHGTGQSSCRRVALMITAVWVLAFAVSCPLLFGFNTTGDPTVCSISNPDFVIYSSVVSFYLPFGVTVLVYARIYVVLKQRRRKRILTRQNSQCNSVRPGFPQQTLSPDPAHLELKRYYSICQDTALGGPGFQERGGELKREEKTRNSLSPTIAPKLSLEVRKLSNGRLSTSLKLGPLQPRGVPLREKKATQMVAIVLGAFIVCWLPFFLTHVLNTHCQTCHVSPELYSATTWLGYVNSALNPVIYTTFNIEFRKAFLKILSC
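Cells plated overnight at 1500 cells/well, then exposed to library compounds with dopamine controls for 90 minutes at 37 degrees C. DiscoveRx reagent added for 30–60 minutes at room temperature; luminescence read, quantitative HTS format.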
D1 antag – blocks dopamine activation of the human D1 receptor | hit rate 3.2% among 360,000 | HEK293 TREx D1 cells, calcium flux, dopamine EC80; stronger effect = lower value | activity change, negative = inhibition, % at 10 µM; in the data active = activity change below about -30%
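Calcium flux readout: force-coupled, inducible Hek293 Trex D1 line, cells induced overnight at 30 C with tetracycline, dye-loaded 30–90 min at RT. Antagonism scored against EC80 dopamine challenge given 180 s after compound.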
D1 potentiator – enhances dopamine response at the human D1 receptor | HEK293 TREx D1 cells, calcium flux, dopamine EC20 potentiation | potentiation, % at 10 µM | hit rate 0.036% among 360,000 | AID 504651; in the data active = potentiation above about 30%
D3 ag – activates the human D3 dopamine receptor | AID 652048 | hit rate 0.58% among 410,000 | P35462 | max activation, % | D3R DiscoveRx beta-arrestin cells, luminescence, 90 min; in the data active = max activation above about 30%
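Cells at 1500/well, incubated overnight, then treated with pinned compounds (dopamine as control) for 90 min at 37 degrees C. DiscoveRx reagent added for 30 - 60 minutes at room temperature; luminescence read.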
Chronic BCR inh – blocks chronic active B-cell receptor signaling. ABC-DLBCL IkBa-CBG/CBR reporter, luminescence ratio, 4 h. Potency, µM (series often up to 46.1 µM), actives largely listed as inhibitors. hit rate 0.05% among 340,000. AID 493014; active = well fitted inhibition curve with a large enough effect in the signal ratio, with a control signal flat, not every such curve was filed as active; inconclusive = small, poorly fitted or top-dose-only effect, or effect the other way, or a change in a side signal; the % refers to the signal ratio
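TMD8 ABC-DLBCL cells carrying doxycycline-inducible green luciferase fused to IkappaBalpha plus unfused red luciferase were exposed to compounds (up to 46 uM) for 4 hrs at 37C. Activity came from the overlap-corrected green/red luminescence ratio.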
D1 agonist – human D1 receptor agonism; P21728; HEK293 T-REx D1 cells, calcium flux, agonist mode; activation, % at 2 µM; hit rate 1% among 360,000; AID 504660; in the data active = activation above about 30%
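Inducible HEK293 T-REx D1 cells, force-coupled to calcium signalling, were plated at 4000 cells/well with tetracycline and held overnight at 30 C. After no-wash calcium dye loading, compound-evoked calcium rise over 180 s flagged agonists.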
Hits are given with their value; n = inactive; u = inconclusive; x = not tested or not shown; ! = not active in a repeat.

SMILES	DRD3 antagonist	D1 antag	D1 potentiator	D3 ag	Chronic BCR inh	D1 agonist
O=C(N/N=C/c1c[nH]c2ccc(Br)cc12)c1ccccn1	n	-47	n	n	u	n
O=C(Nc1ncc(Cc2cccc(C(F)(F)F)c2)s1)C1CCCO1 (stereo unspecified)	n	-40	n	n	u	n
CC1Cc2cc(S(=O)(=O)CCC(=O)N3CCN(c4ccccc4)CC3)ccc2N1C(=O)C1CC1 (stereo unspecified)	n	-31	n	n	n	n
Cc1ccc(SCC(=O)OCC(=O)N(C)CC(=O)Nc2ccc(F)cc2)cc1C	n	n	n	n	u	53
COc1ccc(OCCN(C)Cc2ccccc2)cc1	u	n	n	n	u	n
c1ccc(-n2nnnc2-n2ccnc2)cc1	n	-97	n	n	n	n
CCN1C(=NCCc2ccccn2)N[C@@H](c2cccc(C(F)(F)F)c2)C(C(=O)OC)=C1C	-53	n	n	n	n	n
Cc1ccc(C(=O)N2CCN(CCNC(=O)C(=O)Nc3ccc(Cl)cc3)CC2)cc1	-61	n	n	n	u	n
CCCCN(CCCNC(=O)c1ccc(CS(=O)(=O)c2c(Cl)cccc2Cl)o1)Cc1ccccc1	n	n	n	n	n	n
Cc1cc(OCc2cc(C(=O)N(C)C3CCOC3)no2)cc(C)c1Cl (stereo unspecified)	n	-47.3	n	n	n	n
O=C(N/N=C/c1cccc2cccnc12)c1ccccc1O	-53.2	n	n	n	u	n
Cc1nc(-c2ccccc2)sc1C1(C)CC(c2cccc([N+](=O)[O-])c2)=NO1 (stereo unspecified)	n	-42	n	n	u	n
COc1ccc(-c2noc(N3CCC(C(=O)Nc4ccccc4Cl)CC3)n2)cc1	n	-34	n	n	n	n
Cc1nc(N2CCN(c3ccccn3)CC2)c2c(C)c(C(=O)Nc3c(F)cc(F)cc3Br)sc2n1	n	n	n	39	u	n
COc1ccc(NS(=O)(=O)c2ccc(OCC(=O)N3CCOCC3)cc2)cc1	n	n	n	n	n	n
CCOCCn1ccc2c(OCC(=O)Nc3cc(C(F)(F)F)ccc3Cl)cccc2c1=O	x	x	n	n	n	n
Fc1ccc(CCNC(=S)Nc2ccc(F)c(Cl)c2)cc1	n	-32	n	n	u	n
Cc1cccc(OCCCN2CCCCCC2)c1	-51	n	n	n	n	n
COC(=O)c1[nH]c2ccc(C)cc2c1NC(=O)CN1CCN(c2ccccc2)CC1	n	n	n	36	u	n
Cc1ccccc1CC(=O)NC1CCCCCC1	n	n	n	n	n	n
O=C(NCc1cc(Cl)cc(Cl)c1)c1ccc2sc([C@@H]3O[C@H](CO)[C@H](O)[C@H](O)[C@H]3O)nc2c1	n	x	x	n	x	x
c1cncc(CSc2ccc(-c3ccc4c(c3)OCO4)nn2)c1	n	-39	n	n	u	n
CC(C)c1ccc(CN(C)C(=O)c2ccc(S(=O)(=O)NCc3ccco3)cc2)cc1	n	-30.4	n	n	u	n
Cc1ccc(-c2cn(-c3cccc(Cl)c3)c(S(=O)(=O)CC(=O)Nc3cccc(C)c3)n2)cc1	x	n	n	n	x	n
CC(=O)OC[C@@H]1CN(Cc2cccc(C(F)(F)F)c2)C[C@H](n2cnc3c(NCc4ccco4)ncnc32)O1	n	x	x	n	x	x
SMILES	DRD3 antagonist	D1 antag	D1 potentiator	D3 ag	Chronic BCR inh	D1 agonist
CNCCOc1ccccc1C(C)(C)C	-54.1	n	n	n	n	n
O=[N+]([O-])c1ccc(Br)c(CN2CCN(c3ncc(Cc4ccccc4)cn3)CC2)c1	n	x	x	n	x	x
Cc1ccc(C)c(NC(=O)CN2C(=O)COc3ccc(S(=O)(=O)N4CCCC4)cc32)c1	n	n	n	n	n	n
CN1CCN(c2ccc(S(=O)(=O)N3CCCCC3)cc2NC(=O)CSCc2ccccc2)CC1	n	n	n	n	n	n
CC(C)NCC(O)c1ccc(O)c(O)c1 (stereo unspecified)	n	n	n	39!	n	n
CCc1ccccc1OCCCN1CCCC1	u	n	n	n	n	n
O=c1[nH]c(=S)[nH]c2c1C(c1ccc(F)cc1)OC(CCc1ccccc1)C2 (stereo unspecified)	n	x	x	n	x	x
CCOc1ccc(S(=O)(=O)N2CCN(c3ccccc3)CC2)cc1C(N)=O	x	n	n	n	x	n
CCOC(=O)C1CCCN(C(=O)COc2ccccc2O)C1 (stereo unspecified)	n	n	n	n	u	n
Cc1cccc(N2CCN(S(=O)(=O)c3ccc4oc(=O)c5ncn(C)c5c4c3)CC2C)c1 (stereo unspecified)	x	n	n	n	x	n
COc1ccc(OC)c(NC(=O)c2ccc(-c3nc(CSc4ccccc4)c(C)o3)cc2)c1	x	-32	n	n	x	n
CCOC(=O)N1CCC(NC(=O)CCCC(=O)O)CC1	n	-33.0	n	n	n	n
COCc1nc2ccccc2n1Cc1cccc(C)c1	n	n	n	n	n	n
CC(C)OCCCNC(=O)CCCN1C(=O)CCn2nc(-c3cccn3C)cc21	x	n	n	n	x	n
Cc1cc(C)c2nc(N3C(=O)C(O)=C(C(=O)c4ccco4)C3c3ccco3)sc2c1 (stereo unspecified)	n	n	n	31.4	n	n
COc1ccc(C(=O)C2CCCN(Cc3cn[nH]c3-c3ccc(F)cc3)C2)cc1OC (stereo unspecified)	n	n	n	n	n	n
CC(C)Oc1ccc(S(=O)(=O)N2CCOCC2)cc1NC(=O)CSc1nnc(C2CC2)n1C	n	x	x	n	x	x
C=CCC1=C/C(=C\c2c(N)n3nc(CC(=O)N4CCCC4)sc3nc2=O)C=C(OC)C1=O	n	n	n	n	n	109
O=S(=O)(c1cccc2ccccc12)N1CCN(c2ccc(Cl)c(Cl)c2)CC1	x	n	n	71.5	x	n
CCc1ccc(OCCCCN(C)Cc2ccccc2)cc1	-71	n	n	n	n	n
O=C(NC(=O)c1ccc(F)cc1)Nc1ccc(-c2cc(C(F)(F)F)nn2-c2ccccc2)cc1	x	n	n	n	x	n
CCc1ccc(/C=C2\Oc3cc(OS(C)(=O)=O)ccc3C2=O)cc1	n	n	n	n	n	n
CC1CCN(S(=O)(=O)c2ccc3c(c2)oc(=O)n3CC(=O)NCc2ccc(F)cc2)CC1	x	-57	n	n	x	87
CC1(CCc2ccc3c(c2)OCO3)NC(=O)c2ccccc2N1 (stereo unspecified)	n	n	n	n	n	n
CCN(C(=O)COC(=O)c1cnccn1)c1cccc2ccccc12	n	x	x	n	u	x
SMILES	DRD3 antagonist	D1 antag	D1 potentiator	D3 ag	Chronic BCR inh	D1 agonist
CCOC(=O)c1c(C)[nH]c(CCC(=O)NCc2ccccc2C)c1C	x	n	n	n	x	n
COc1ccc(CCNC(=S)Nc2cccc(C)c2C)cc1	n	-31.2	n	n	n	n
C=CCNC(=O)/C(C#N)=C\c1cc(Cl)c(O)c(OCC)c1	n	n	n	n	n	n
COC(=O)C1=C(C)N(Cc2ccccc2)C(=NCc2ccc(OC)cc2)N[C@H]1c1cccc(F)c1	n	n	n	n	n	n
CC/C(=N\Nc1ccc([N+](=O)[O-])cc1[N+](=O)[O-])c1ccc(O)cc1	n	-34	n	n	n	n
CCn1c(=O)c2cc(C(=O)NCCc3ccc(OC)c(OC)c3)sc2c2ccccc21	x	n	n	n	x	n
COc1ccccc1N1CCN(C2CCN(S(=O)(=O)c3ccc(C)cc3)CC2)CC1	-70	n	n	n	n	n
O=C(c1cccs1)N1CCN(C(=O)c2cccs2)C1=S	n	x	x	n	x	x
